{"source": "PubChem BioAssay (NCI)", "note": "Compounds without any hit were thinned out: in the full panel of roughly 79,000, 15% have a hit. Unmarked numbers belong to inactive results. Cut-off read from the data, not from the text of the source: active = growth inhibition above about 70%; inactive = the rest."}
{"assay": "NCI Yeast Anticancer Drug Screen. Data for the rad50 strain (AID 155);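 note: 0% = growth of vehicle-only cultures of the same strain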", "settings": "S. cerevisiae rad50 strain growth inhibition; at 50.0 µM; active compounds read high", "method_in_brief": "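Cells are treated with compound, grown, and their growth is then scored against vehicle-only cultures of the same repair-deficient yeast strain.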", "units": {"growth inhibition": "%"}}
{"smiles": "O=C1CC(NC(=O)C(F)(F)F)c2c(Br)sc(N3CCNCC3)c21", "note": "(stereo unspecified)", "growth inhibition": 6.05}
{"smiles": "COC(=O)C1(Cc2ccccc2)Cc2ccccc2C1", "growth inhibition": 24.7}
{"smiles": "CCOC(=O)NN(C(=O)OCC)c1c(NN)n(C)c(=O)n(C)c1=O", "growth inhibition": 2.7}
{"smiles": "Cc1ccc(NC2=CC(=O)c3ccccc3C2=O)cc1", "growth inhibition": 22.4}
{"smiles": "COc1cc2cc[n+]3c(C)c4ccc(OC)c(OC)c4cc3c2cc1OC", "note": "(tested in a mixture with another compound)", "growth inhibition": -4.15}
{"smiles": "O=C(O)c1ccccc1NCn1c(=S)sc2ccccc21", "growth inhibition": 63}
{"smiles": "COC(=O)Nc1nc2ccc(SC)cc2c(=O)[nH]1", "growth inhibition": -9.55}
{"smiles": "O=Cc1ccccc1Cl", "growth inhibition": 28}
{"smiles": "O=S(=O)(Nc1c(Cl)c(Cl)c(NS(=O)(=O)c2ccccc2)c(Cl)c1Cl)c1ccccc1", "growth inhibition": 46.2}
{"smiles": "CCCCCCCCOC(=O)Nc1ccc(S(=O)(=O)CC)cc1", "growth inhibition": -3.3}
{"smiles": "COC(=O)CC1NC(=O)[C@]1(C)[C@H](C)O", "note": "(stereo partly specified)", "growth inhibition": -37.1}
{"smiles": "O=C1N=C(C=c2ccc(=Cc3[nH]c(=O)[nH]c3O)cc2)C(=O)N1", "growth inhibition": -5.95}
{"smiles": "CCC1CN2CCc3cc(OC)c(OC)cc3C2CC1CC1c2cc(OC)c(OC)cc2CCN1C(=O)C1CCCN1", "note": "(stereo unspecified)", "growth inhibition": -1.45}
{"smiles": "Nc1ccc(C(=O)O)cc1O", "growth inhibition": 13.7}
{"smiles": "CCCCCCN(C(=O)Oc1ccccc1)C(C#N)c1ccccc1", "note": "(stereo unspecified)", "growth inhibition": 0.1}
{"smiles": "Nc1ccc(-c2ccccc2)cc1[N+](=O)[O-]", "growth inhibition": 33.2}
